This is an account of results in PubChem BioAssay AID372 (MTDP, 2006).

A word on the inhibition: it is the drop in the measured response relative to a control, in per cent.

Among all 100,000 compounds or so, about 770 (0.77%) were called active. The full list was thinned out, with actives kept by preference. A number with no mark means an inactive call. Rule as the data show it: active = inhibition above about 50%; inactive = the rest.

In the test the target is Gag-Pol polyprotein (Human immunodeficiency virus type 1 group M subtype B (isolate HXB2)) (UniProt P04585). Kind of test: RNase H inhibition, HIV 1 Gag Pol polyprotein, FRET biochemical assay, screening (AID 372). Particulars: HIV-1 RT RNase H, FRET RNA/DNA substrate fluorescence; at 10 µM; stronger effect = higher value.
With `Cc1ccc(N2C(=O)/C(=C/c3ccc(O)cc3)C(=O)NC2=S)cc1`, the inhibition was 6%.

With `O=C(N/N=C\c1ccc(OC(=O)c2ccc(Br)cc2)cc1)c1ccc(Br)cc1`, the inhibition is 14%.

As to `CCc1ccc2oc(-c3ccc(NC(=S)NC(=O)c4ccc(OC)c([N+](=O)[O-])c4)cc3)nc2c1`, the inhibition was 19%.

In the case of `Cc1cccc(-n2c(C)cc(/C=C3/SC(=S)NC3=O)c2C)c1`, the inhibition is 56% (active).

For the compound `Cc1cc(C=C2C(=O)NC(=S)NC2=O)c(C)n1-c1ccc(Cl)c(Cl)c1`, the inhibition is 55% (active).

As to `COc1cc(/C=C(\C#N)C(N)=S)ccc1OCc1ccccc1`, the inhibition was 10%.

For the compound `COC(=O)c1cccc(NC(=O)COc2ccc(Br)c(C)c2)c1`, the inhibition is 3%.

As to `O=C(NC(=S)Nc1ccc(Br)cc1)c1ccc(Cl)cc1`, the inhibition is 1%.

`Cc1cc(C)cc(NC(=O)C(C)N2C(=O)c3ccccc3C2=O)c1` (configuration not stated): the inhibition is 0%.

Regarding `O=[N+]([O-])c1ccccc1S(=O)(=O)NCCSc1ccccc1`, the inhibition was 33%.

Turning to `O=C(NNC(=O)c1sc2ccccc2c1Cl)Nc1ccc(Cl)cc1`, the inhibition was 14%.

`COc1cccc(NC(=O)c2ccc(CN(c3ccc(C)c(C)c3)S(C)(=O)=O)cc2)c1`: the inhibition was 3%.

Regarding `COc1cc([N+](=O)[O-])ccc1NC(=S)NC(=O)c1ccccc1`, the inhibition is 3%.

Turning to `Cc1ccc(/C=C2\SC(=S)N(CCCC(=O)Nc3ccc(C)cc3)C2=O)cc1`, the inhibition was 10%.

For `Cc1ccc(C(=O)c2cccc(C(=O)c3ccc(C)c(C)c3)c2)cc1C`, the inhibition was 8%.

On to `Cc1ccc(C(=O)NC(C(=O)NC(C)(C)C)C23CC4CC(CC(C4)C2)C3)cc1` (configuration not stated), for which the inhibition was 16%.

For the compound `CCSCCOC(=O)C1=C(C)NC2=C(C(=O)CC(c3cccs3)C2)C1c1ccc(C)s1` (configuration not stated), the inhibition was 11%.

As to `O=C(Nc1ccc2nn(-c3ccc(Cl)cc3)nc2c1)c1ccc([N+](=O)[O-])cc1`, the inhibition is 31%.

As for `Cc1cc([N+](=O)[O-])ccc1-n1c(C)cc(/C=C2/C(=O)NC(=O)N(Cc3ccco3)C2=O)c1C`, the inhibition is 50% (active).

On to `COc1ccc(C(=O)Nc2sc3c(c2C(N)=O)CCCC3)cc1`, for which the inhibition was 17%.

Turning to `COc1nc(Nc2ccccc2)nc(NC(C)(C)C)n1`, the inhibition is 7%.

Take `CC(=O)COc1ccc2c(c1)oc(=O)c1ccccc12`: the inhibition is 7%.

In the case of `COc1cc([N+](=O)[O-])ccc1-c1ccc(C(=O)Nc2ccc(I)cc2Cl)o1`, the inhibition is 51% (active).

Consider `Cc1ccc(P(=O)(c2ccc(C)cc2)C(C)(C)O)cc1`, for which the inhibition is 0%.

As to `Cc1cc(Cl)ccc1OC(=O)c1ccc(Br)cc1`, the inhibition is 34%.

Take `COc1ccc(N(CC(=O)NCCSCc2ccc(Cl)cc2)S(C)(=O)=O)cc1Cl`: the inhibition was 38%.

With `CSc1ccc(S(=O)(=O)N(CC(=O)NC2CCCCC2)c2ccc(C)cc2)cc1`, the inhibition was 13%.

For the compound `Cc1cc2nn(-c3ccccc3)nc2cc1N`, the inhibition is 50% (active).

As for `COc1ccc(C(=O)NC(=S)Nc2cccc(-c3nc4cc(Cl)ccc4o3)c2)cc1[N+](=O)[O-]`, the inhibition is 23%.

Take `Cc1ccc(/C=C/C(=O)Nc2ncc(Cc3cc(Cl)ccc3Cl)s2)cc1`: the inhibition is 24%.

As for `COc1cc([N+](=O)[O-])ccc1NC(=O)c1ccc(-c2cc(Cl)ccc2Cl)o1`, the inhibition was 60% (active).

As for `CCOC(=O)N1CCN(C(=O)c2ccc(N(Cc3ccc(Cl)cc3)S(C)(=O)=O)cc2)CC1`, the inhibition is 3%.

Turning to `O=c1oc(/C=C\c2ccccc2)nc2ccc(Cc3ccc4nc(/C=C\c5ccccc5)oc(=O)c4c3)cc12`, the inhibition was 7%.

`CC(C)(C)c1ccc(Oc2ccc3noc4c3c2C(=O)c2ccccc2-4)cc1`: the inhibition is 50% (active).

As for `Cc1ccc(C)c(N(CC(=O)Nc2c(C)n(C)n(-c3ccccc3)c2=O)S(=O)(=O)c2ccccc2)c1`, the inhibition was 3%.

With `Cc1ccccc1NC1=C(Cl)C(=O)N(c2cccc(C)c2C)C1=O`, the inhibition was 9%.

As to `CCOC(=O)C1=C(C)N(c2ccccc2)C(=O)C1`, the inhibition was 10%.

As to `O=C(Nc1ccc(O)cc1)c1ccc2c(c1)C(=O)N(c1cccc(N3C(=O)c4ccc(C(=O)Nc5ccc(O)cc5)cc4C3=O)n1)C2=O`, the inhibition was 54% (active).

As for `COc1ccc(OCC(=O)N/N=C\c2cc(O)c(O)c(Br)c2)c(Br)c1`, the inhibition was 64% (active).

On to `O=C(N/N=C/c1ccccc1[N+](=O)[O-])c1ccccc1`, for which the inhibition was 28%.

Turning to `O=C(O)c1cc(NS(=O)(=O)c2ccc(NCCCN3CCOCC3)c([N+](=O)[O-])c2)cc(C(=O)O)c1`, the inhibition is 4%.

In the case of `C/C(=N\NC(=O)c1cc(C2CC2)[nH]n1)c1ccc(C)cc1`, the inhibition was 8%.

Turning to `O=S(=O)(Nc1nccs1)c1ccc(NC(=S)Nc2ccccc2)cc1`, the inhibition was 8%.

On to `CCOC(=O)c1c(C)oc2c1C(=O)C(=O)C(Br)=C2`, for which the inhibition was 2%.

For the compound `CC(C)OC(=O)COc1ccc2c(c1)oc(=O)c1ccccc12`, the inhibition was 0%.

In the case of `CCOC(=O)C1=C(C)N=c2s/c(=C\c3ccc(-c4ccc(Cl)c(Cl)c4)o3)c(=O)n2C1c1ccc(OC)cc1OC` (configuration not stated), the inhibition is 10%.

Take `COc1ccc(NCC(O)Cn2c3ccc(Cl)cc3c3cc(Cl)ccc32)c(OC)c1` (configuration not stated): the inhibition was 27%.

As to `CCOc1ccc(-c2nc3cc(NC(=S)NC(=O)c4ccccc4Br)ccc3o2)cc1`, the inhibition was 20%.

Turning to `O=C(N=Nc1c(O)n(CN2CCCCC2)c2ccccc12)c1ccncc1`, the inhibition is 0%.

With `CCOc1ccc(/C=C2\SC(=S)N(CCC(=O)Nc3cccnc3)C2=O)cc1`, the inhibition is 22%.

For `COc1ccc(C(=O)NC(=S)Nc2cc(-c3nc4ccccc4s3)ccc2Cl)cc1OC`, the inhibition was 10%.

Consider `O=C(Sc1nnnn1-c1ccccc1)c1ccccc1Br`, for which the inhibition was 0%.

Consider `CCNC(=O)/C(C#N)=C/c1ccc(O)c(OCC)c1`, for which the inhibition is 6%.

For `O=C1C=CC(=NS(=O)(=O)c2ccc(Cl)cc2)C=C1`, the inhibition was 28%.

Turning to `O=C(CSCc1cccc(Br)c1)N=Nc1c(O)[nH]c2ccccc12`, the inhibition was 16%.

As to `O=C(Nc1ccc(F)cc1)Nc1nnc(-c2ccccc2SCc2ccccc2)s1`, the inhibition was 25%.

For `CCOC(=O)c1c(C)oc2c(F)c(F)c(F)c(F)c12`, the inhibition was 22%.

Turning to `COc1ccc(/C=C/c2nc3sc4c(c3c(=O)o2)CCCC4)cc1`, the inhibition was 14%.

As for `COc1cc(Br)ccc1OCC(=O)N=Nc1c(O)n(C)c2c(C)cccc12`, the inhibition was 52% (active).

In the case of `O=C1N=c2ccccc2=C1c1sc(=S)[nH]c1O`, the inhibition was 6%.

`O=C(COc1ccccc1)Nc1ccccc1C(=O)Nc1ccc(C(=O)O)cc1`: the inhibition was 1%.

Take `COc1ccc(C(N)=CC(=O)C(C)(C)C)cc1`: the inhibition is 7%.

For the compound `Cc1c(Cl)c(=O)oc2cc(OCC(=O)c3ccc(Cl)cc3)ccc12`, the inhibition was 50% (active).

Turning to `O=C(Nc1ccc(Cl)c(-c2nc3ccccc3[nH]2)c1)c1cc2ccccc2o1`, the inhibition was 11%.

As for `O=C(COC(=O)c1ccc2c(c1)OCCO2)c1ccc(-c2ccccc2)cc1`, the inhibition is 14%.

Regarding `Cc1sc(NC(=O)C2C3C=CC(C3)C2C(=O)O)c(C(N)=O)c1C` (configuration not stated), the inhibition is 6%.

Regarding `COc1ccc2ccccc2c1/C=C1/SC(NC(C)=O)=NC1=O`, the inhibition is 52% (active).

For the compound `COc1ccc(N2C(=O)/C(=C/c3cn(Cc4ccccc4)c4ccccc34)C(=O)NC2=S)cc1`, the inhibition is 15%.

As for `COc1ccc(OC)c(N(CC(=O)Nc2ccccc2F)S(C)(=O)=O)c1`, the inhibition is 8%.

For `Clc1ccc(Oc2cccc(CN3CCN(c4ccccc4)CC3)c2)cc1`, the inhibition is 17%.

As for `N#Cc1ccccc1COc1ccc(/C=C2/NC(=S)NC2=O)cc1`, the inhibition is 23%.

As to `Cc1ccc(S(=O)(=O)/N=C2/C=C(Cl)C(=O)c3ccccc32)cc1`, the inhibition is 20%.

With `O=C(COc1ccc(Br)cc1)Nc1ccc(-c2nc3cc(Cl)ccc3o2)cc1`, the inhibition is 59% (active).

Regarding `O=C(NCCN1CCOCC1)c1cc2nc(-c3ccc(Cl)cc3)cc(C(F)(F)F)n2n1`, the inhibition is 0%.

For `CN(CCO)c1nc(-c2ccccc2)c2cc(Cl)ccc2n1`, the inhibition is 50% (active).

`O=C(O)CCC(=O)N1N=C(c2c(-c3ccccc3)c3cc(Cl)ccc3[nH]c2=O)CC1c1ccc([N+](=O)[O-])cc1` (configuration not stated): the inhibition was 18%.

Regarding `N#C/C(=C\c1cc(Br)ccc1OCc1cccc2ccccc12)C(N)=O`, the inhibition is 30%.

For `CCCOc1ccc2ccccc2c1C=C1C(=O)NC(=S)NC1=O`, the inhibition was 23%.

Consider `Cc1cccc(OC(=O)c2cccc([N+](=O)[O-])c2)c1`, for which the inhibition was 6%.

On to `COc1cc(Br)c(CNc2cccc(C)c2)cc1OC`, for which the inhibition is 22%.

Take `Cc1ccc(CSCCNC(=O)CN(c2cccc(C)c2)S(C)(=O)=O)cc1`: the inhibition was 18%.

On to `O=C1NC(=S)N/C1=C/c1ccc(-c2ccc([N+](=O)[O-])cc2Cl)o1`, for which the inhibition is 5%.

For the compound `CCN(CC)S(=O)(=O)c1cc(-c2nnc(-c3ccc(C)cc3)o2)ccc1C`, the inhibition is 3%.

Regarding `CCc1ccc2oc(-c3ccc(C)c(NC(=O)COc4ccc(Cl)cc4)c3)nc2c1`, the inhibition was 52% (active).

For the compound `O=c1c2ccccc2c(-c2ccccc2)nn1Cc1cccc(Br)c1`, the inhibition was 15%.

Consider `O=C(N/N=C\c1ccc([N+](=O)[O-])cc1)c1cccc2cc[nH]c12`, for which the inhibition is 8%.

As for `Cc1cccc(C2(c3cccc(C)c3)CC2C(=O)Nc2cc([N+](=O)[O-])ccc2O)c1` (configuration not stated), the inhibition is 30%.

Take `O=[N+]([O-])c1ccc(N/N=C/c2cc([N+](=O)[O-])ccc2O)cc1`: the inhibition is 10%.

On to `CC(NC(=O)CSCc1ccc(Cl)cc1)c1ccccc1` (configuration not stated), for which the inhibition is 6%.

For the compound `C=CCOCCN(CCOCC=C)C1=NS(=O)(=O)c2cc([N+](=O)[O-])ccc21`, the inhibition was 8%.

Regarding `COc1ccccc1N1CCN(C(=O)c2ccc(CN(c3cc(Cl)ccc3C)S(=O)(=O)c3ccccc3)cc2)CC1`, the inhibition was 1%.

Consider `CC(C)Nc1nc(-c2cccnc2)nc2ccccc12`, for which the inhibition is 8%.

As to `N#Cc1c(-c2ccc(Br)cc2)cc(-c2ccc3c(c2)OCO3)c(C#N)c1N`, the inhibition is 48%.

As to `Cc1ccc2oc(-c3ccc(NC(=O)/C=C/c4ccccc4)cc3O)nc2c1`, the inhibition is 22%.

In the case of `Nc1[nH]n(-c2ccccc2)c(=O)c1N=Nc1ccc(Cl)cc1`, the inhibition was 9%.

Regarding `CCn1c2ccccc2c2ccc(-c3nn(-c4ccccc4)cc3C=O)cc21`, the inhibition is 11%.

`COc1ccc(N2C(=O)NC(=O)/C(=C\c3cc(I)c(OC)c(OC)c3)C2=O)cc1`: the inhibition was 7%.
